Assay results as given in the supplement of paper PMC8728848.
Only a selection was taken, and the strongest signals are over-represented in it overall.

How the values were obtained:
Assay in all cases: glycan array binding signal (z-score within array); higher = stronger binding
Conditions in all cases: glycan notation: IUPAC condensed, linker removed
[1] = target: Fuc(a1-2)Gal(b1-3)GalNAc(a1-3)[Fuc(a1-2)]Gal(b1-4)GlcNAc
Summary of the method: (§1)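 The binding signal is a Z-score computed within each array. Data were drawn from 3228 arrays in the Consortium for Functional Glycomics database, restricted to those with a known protein sequence. Scores were averaged over arrays of the same protein sequence at different concentrations or buffers, and over linkers, and negative values can be taken as non-binding.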

[2] = target: Fuc(a1-2)Gal(b1-4)Fuc(a1-3)]GlcNAc(b1-2)Man(a1-3)[Fuc(a1-2)Gal(b1-4)[Fuc(a1-3)]GlcNAc(b1-2)Man(a1-6)]Man(b1-4)GlcNAc(b1-4)GlcNAc
Summary of the method: as §1

[3] = target: Fuc(a1-2)Gal6S(b1-4)Glc6S
Summary of the method: as §1

[4] = target: Fuc(a1-2)[GalNAc(a1-4)]Gal(b1-4)GlcNAc
Summary of the method: as §1

[5] = target: Fuc(a1-3)[Gal(b1-4)]Glc6S
Summary of the method: as §1

[6] = target: Fuc(a1-3)[Gal(b1-4)]GlcNAc(b1-2)Man(a1-3)[Fuc(a1-3)[Gal(b1-4)]GlcNAc(b1-2)Man(a1-6)]Man(b1-4)GlcNAc(b1-4)GlcNAc
Summary of the method: as §1

[7] = target: Fuc(a1-3)[Gal(b1-4)]GlcNAc(b1-3)Gal(b1-4)[Fuc(a1-3)]GlcNAc(b1-3)Gal(b1-4)[Fuc(a1-3)]GlcNAc
Summary of the method: as §1

[8] = target: Fuc(a1-3)[Gal(b1-4)]GlcNAc(b1-4)Gal(b1-4)[Fuc(a1-3)]GlcNAc
Summary of the method: as §1

Fuc(a1-4)GlcNAc = target: Fuc(a1-4)GlcNAc
Summary of the method: as §1

Fuc(b1-3)GlcNAc = target: Fuc(b1-3)GlcNAc
Summary of the method: as §1

Gal(a1-3)Gal = target: Gal(a1-3)Gal
Summary of the method: as §1

[9] = target: Gal(a1-3)Gal(b1-4)GlcNAc(b1-2)Man(a1-3)[Gal(a1-3)Gal(b1-4)GlcNAc(b1-2)Man(a1-6)]Man(b1-4)GlcNAc(b1-4)GlcNAc
Summary of the method: as §1

[10] = target: Gal(a1-3)Gal(b1-4)[Fuc(a1-3)]GlcNAc
Summary of the method: as §1

[11] = target: Gal(a1-3)Gal(b1-4)[Fuc(a1-3)]GlcNAc(b1-2)Man(a1-3)[Gal(a1-3)Gal(b1-4)[Fuc(a1-3)]GlcNAc(b1-2)Man(a1-6)]Man(b1-4)GlcNAc(b1-4)GlcNAc
Summary of the method: as §1

[12] = target: Gal(a1-4)Gal(b1-3)GlcNAc(b1-2)Man(a1-3)[Gal(a1-4)Gal(b1-3)GlcNAc(b1-2)Man(a1-6)]Man(b1-4)GlcNAc(b1-4)GlcNAc
Summary of the method: as §1

Gal(a1-4)Gal(b1-4)GlcNAc = target: Gal(a1-4)Gal(b1-4)GlcNAc
Summary of the method: as §1

[13] = target: Gal(a1-4)Gal(b1-4)GlcNAc(b1-2)Man(a1-3)[Gal(a1-4)Gal(b1-4)GlcNAc(b1-2)Man(a1-6)]Man(b1-4)GlcNAc(b1-4)GlcNAc
Summary of the method: as §1

Gal(a1-4)GlcNAc = target: Gal(a1-4)GlcNAc
Summary of the method: as §1

Gal(b1-3)GlcNAc(b1-2)Man = target: Gal(b1-3)GlcNAc(b1-2)Man
Summary of the method: as §1

[14] = target: Gal(b1-3)GlcNAc(b1-3)Gal(b1-4)Glc
Summary of the method: as §1

[15] = target: Gal(b1-3)GlcNAc(b1-3)Gal(b1-4)GlcNAc
Summary of the method: as §1

[16] = target: Gal(b1-3)GlcNAc(b1-3)GalNAc
Summary of the method: as §1

[17] = target: Gal(b1-3)[GlcNAc(b1-6)]GalNAc
Summary of the method: as §1

[18] = target: Gal(b1-4)GlcNAc(b1-3)[Gal(b1-4)GlcNAc(b1-6)]GalNAc
Summary of the method: as §1

Gal(b1-4)GlcNAc6P = target: Gal(b1-4)GlcNAc6P
Summary of the method: as §1

GalNAc(a1-3)Gal = target: GalNAc(a1-3)Gal
Summary of the method: as §1

GalNAc(a1-3)GalNAc = target: GalNAc(a1-3)GalNAc
Summary of the method: as §1

[19] = target: GalNAc(a1-3)GalNAc(a1-3)Gal(a1-4)Gal(b1-4)GlcNAc
Summary of the method: as §1

[20] = target: GalNAc(b1-3)Gal(a1-6)Gal(b1-4)Glc
Summary of the method: as §1

GalNAc(b1-3)GalNAc = target: GalNAc(b1-3)GalNAc
Summary of the method: as §1

[21] = target: GalNAc(b1-4)GlcNAc(b1-2)Man
Summary of the method: as §1

[22] = target: GlcNAc(a1-3)Gal(b1-4)GlcNAc
Summary of the method: as §1

[23] = target: GlcNAc(b1-2)[GlcNAc(b1-6)]Man(a1-6)[GlcNAc(b1-2)Man(a1-3)]Man(b1-4)GlcNAc(b1-4)GlcNAc
Summary of the method: as §1

[24] = target: GlcNAc(b1-3)Gal(b1-4)GlcNAc(b1-3)Gal(b1-4)GlcNAc(b1-2)[GlcNAc(b1-3)Gal(b1-4)GlcNAc(b1-3)Gal(b1-4)GlcNAc(b1-6)]Man(a1-6)[GlcNAc(b1-3)Gal(b1-4)GlcNAc(b1-3)Gal(b1-4)GlcNAc(b1-2)Man(a1-3)]Man(b1-4)GlcNAc(b1-4)[Fuc(a1-6)]GlcNAc
Summary of the method: as §1

[25] = target: GlcNAc(b1-3)Gal(b1-4)GlcNAc(b1-6)[GlcNAc(b1-3)]Gal(b1-4)GlcNAc
Summary of the method: as §1

GlcNAc(b1-3)Man = target: GlcNAc(b1-3)Man
Summary of the method: as §1

Kdn(a2-3)Gal(b1-3)GalNAc = target: Kdn(a2-3)Gal(b1-3)GalNAc
Summary of the method: as §1

[26] = target: Man(a1-2)Man(a1-3)[Man(a1-2)Man(a1-6)]Man(a1-6)[Man(a1-2)Man(a1-2)Man(a1-3)]Man(b1-4)GlcNAc(b1-4)GlcNAc
Summary of the method: as §1

[27] = target: Man(a1-2)Man(a1-6)[Man(a1-3)]Man(a1-6)[Man(a1-2)Man(a1-2)Man(a1-3)]Man(b1-4)GlcNAc(b1-4)GlcNAc
Summary of the method: as §1

[28] = target: Man(a1-3)[Man(a1-6)]Man(b1-4)GlcNAc(b1-4)[Fuc(a1-6)]GlcNAc
Summary of the method: as §1

[29] = target: Neu5Ac(a2-3)Gal(b1-3)GlcNAc(b1-3)Gal(b1-3)GlcNAc
Summary of the method: as §1

[30] = target: Neu5Ac(a2-3)Gal(b1-4)GlcNAc(b1-2)Man(a1-3)[Neu5Ac(a2-3)Gal(b1-4)GlcNAc(b1-2)Man(a1-6)]Man(b1-4)GlcNAc(b1-4)[Fuc(a1-6)]GlcNAc
Summary of the method: as §1

[31] = target: Neu5Ac(a2-3)Gal(b1-4)GlcNAc(b1-2)Man(a1-3)[Neu5Ac(a2-6)Gal(b1-4)GlcNAc(b1-2)Man(a1-6)]Man(b1-4)GlcNAc(b1-4)GlcNAc
Summary of the method: as §1

[32] = target: Neu5Ac(a2-3)Gal(b1-4)GlcNAc(b1-3)Gal(b1-4)GlcNAc(b1-3)Gal(b1-4)GlcNAc
Summary of the method: as §1

[33] = target: Neu5Ac(a2-3)Gal(b1-4)GlcNAc(b1-3)Gal(b1-4)GlcNAc(b1-3)Gal(b1-4)GlcNAc(b1-2)Man(a1-3)[Neu5Ac(a2-3)Gal(b1-4)GlcNAc(b1-3)Gal(b1-4)GlcNAc(b1-3)Gal(b1-4)GlcNAc(b1-2)Man(a1-6)]GalNAc
Summary of the method: as §1

[34] = target: Neu5Ac(a2-3)Gal(b1-4)[Fuc(a1-3)]GlcNAc(b1-2)Man
Summary of the method: as §1

[35] = target: Neu5Ac(a2-6)Gal(b1-4)GlcNAc(b1-2)Man(a1-6)[Gal(b1-4)GlcNAc(b1-2)Man(a1-3)]Man(b1-4)GlcNAc(b1-4)GlcNAc
Summary of the method: as §1

[36] = target: Neu5Ac(a2-6)Gal(b1-4)GlcNAc(b1-3)Gal(b1-4)GlcNAc(b1-6)[Gal(b1-3)]GalNAc
Summary of the method: as §1

[37] = target: Neu5Ac(a2-6)Gal(b1-4)GlcNAc(b1-3)GalNAc
Summary of the method: as §1

[38] = target: Neu5Ac(a2-6)GalNAc(b1-4)GlcNAc6S
Summary of the method: as §1

[39] = target: Neu5Gc(a2-3)Gal(b1-3)GlcNAc
Summary of the method: as §1

[40] = target: Neu5Gc(a2-3)Gal(b1-4)[Fuc(a1-3)]GlcNAc
Summary of the method: as §1

[41] = target: Neu5Gc(b2-6)Gal(b1-4)GlcNAc
Summary of the method: as §1

B1: GSL-I (Griffonia simplicifolia) (protein)
chain: FNLPNFWSDVKDNIIFQGDANTTAGTLQLCKTNQYGNPLQYRAGRALYSDPVQLWDNKTGSVASFYTEFTFFLKITGDGPADGLAFFLAPPDSDVKDAGAYLGLFNKSTATQPSKNQVVAVEFDTWKNTDFPEPSYRHIGINVNSIVSVATKRWEDSDIFSGKIATARISYDGSAKILTVVLSYPDGADYILSHSVDLSKNLPNPIRVGISASTGANQFLTVYVLSWRFSSALQSTSVNAAMGPEIIRTVV
In the case of B1, the “glycan array binding signal (z-score)” value [1] is reported as -0.242, the “glycan array binding signal (z-score)” value [2] is reported as 0.367 and the “glycan array binding signal (z-score)” value [3] is reported as -0.216. For the same binder, the “glycan array binding signal (z-score)” value [4] was 7.04, the “glycan array binding signal (z-score)” value [5] was -0.16 and the “glycan array binding signal (z-score)” value [6] was -0.232. The “glycan array binding signal (z-score)” value [7] was -0.188, the “glycan array binding signal (z-score)” value [8] was -0.311 and the “glycan array binding signal (z-score)” value (Fuc(a1-4)GlcNAc) was -0.215. For the same binder, the “glycan array binding signal (z-score)” value (Fuc(b1-3)GlcNAc) was -0.236, the “glycan array binding signal (z-score)” value (Gal(a1-3)Gal) was 0.597 and the “glycan array binding signal (z-score)” value [9] was 5.7. For the same binder, the “glycan array binding signal (z-score)” value [10] was 3.4, the “glycan array binding signal (z-score)” value [11] was 0.283 and the “glycan array binding signal (z-score)” value [12] was 9.69. The “glycan array binding signal (z-score)” value (Gal(a1-4)Gal(b1-4)GlcNAc) was 1.82, the “glycan array binding signal (z-score)” value [13] was 3.15 and the “glycan array binding signal (z-score)” value (Gal(a1-4)GlcNAc) was 4.53. The “glycan array binding signal (z-score)” value (Gal(b1-3)GlcNAc(b1-2)Man) was -0.124, the “glycan array binding signal (z-score)” value [14] was -0.194 and the “glycan array binding signal (z-score)” value [15] was -0.226. For the same binder, the “glycan array binding signal (z-score)” value [16] was -0.203, the “glycan array binding signal (z-score)” value [17] was -0.102 and the “glycan array binding signal (z-score)” value [18] was -0.312. For the same binder, the “glycan array binding signal (z-score)” value (Gal(b1-4)GlcNAc6P) was -0.178, the “glycan array binding signal (z-score)” value (GalNAc(a1-3)Gal) was 6.1 and the “glycan array binding signal (z-score)” value (GalNAc(a1-3)GalNAc) was 2.08. For the same binder, the “glycan array binding signal (z-score)” value [19] was 1.85, the “glycan array binding signal (z-score)” value [20] was -0.191 and the “glycan array binding signal (z-score)” value (GalNAc(b1-3)GalNAc) was -0.272. The “glycan array binding signal (z-score)” value [21] was -0.143, the “glycan array binding signal (z-score)” value [22] was -0.199 and the “glycan array binding signal (z-score)” value [23] was -0.121. For the same binder, the “glycan array binding signal (z-score)” value [24] was 0.036, the “glycan array binding signal (z-score)” value [25] was -0.255 and the “glycan array binding signal (z-score)” value (GlcNAc(b1-3)Man) was -0.193. The “glycan array binding signal (z-score)” value (Kdn(a2-3)Gal(b1-3)GalNAc) was -0.069, the “glycan array binding signal (z-score)” value [26] was -0.033 and the “glycan array binding signal (z-score)” value [27] was -0.302. For the same binder, the “glycan array binding signal (z-score)” value [28] was -0.305, the “glycan array binding signal (z-score)” value [29] was -0.152 and the “glycan array binding signal (z-score)” value [30] was -0.283. For the same binder, the “glycan array binding signal (z-score)” value [31] was -0.197, the “glycan array binding signal (z-score)” value [32] was -0.261 and the “glycan array binding signal (z-score)” value [33] was 2.34. For the same binder, the “glycan array binding signal (z-score)” value [34] was -0.227, the “glycan array binding signal (z-score)” value [35] was 0.106 and the “glycan array binding signal (z-score)” value [36] was -0.048. For the same binder, the “glycan array binding signal (z-score)” value [37] was -0.128, the “glycan array binding signal (z-score)” value [38] was -0.271 and the “glycan array binding signal (z-score)” value [39] was -0.164. For the same binder, the “glycan array binding signal (z-score)” value [40] was -0.153 and the “glycan array binding signal (z-score)” value [41] was -0.099.
